Experimental data reported in PubChem BioAssay AID1508600 (Functional Genomics Laboratory (NCATS/FGL), 2020).
Hit rate of the full screen: of about 53,000 sequences, about 3,700 (7%) were called active.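 How the source made its calls: active means gene knockdowns whose robust z-score for IL-1 alpha signal is at least 2 or at most -2, so actives lie on both sides; inactive means the rest.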 This excerpt belongs to a sample that is enriched for actives.

test: Components of the Cytosolic LPS Sensing Pathway: Gene Identification via Genome-wide siRNA Screen; conditions: RAW264.7 macrophages, IL-1a HTRF, actives lie on both sides, screened at 100 nM (by protocol), cells primed 5 h with Pam3CSK4 first
Text: Non-canonical inflammasome activation by cytosolic LPS is a critical component of the host response to Gram-negative bacterial infection, however we lack a comprehensive understanding of the cellular processes that control this pathway. Here we describe a genome-wide siRNA screen to identify genes regulating the mouse macrophage IL-1 alpha response to cytosolic LPS.
RAW264.7 cells were maintained in complete DMEM media, comprising DMEM with 4.5 g/L glucose, 10% FBS (Gemini Bio-Products, West Sacramento, CA), 2 mM Glutamine (Lonza) and 20 mM HEPES (Lonza), hereafter complete DMEM.
The RNAi screen was conducted in 384-well format using the Ambion Silencer Mouse Genome siRNA Library (#4391425), which consists of three unique, nonoverlapping, nonpooled siRNAs for each of 17,000 gene targets. siRNA reagents ([…]) were stamped into 384-well white flat-bottom microplates (Corning, 3570) using a Velocity11 VPrep liquid handling system (Agilent) integrated into a BioCel robotic platform (Agilent) in columns 1-22, leaving columns 23-24 empty for negative (Ambion, Negative control #1) and positive (mouse Casp4) controls, respectively. The median value of each plate's negative control column was used to normalize sample wells, and the positive control was used to assess transfection efficiency and assay performance.
Lipofectamine RNAiMAX Transfection Reagent ([…]; Invitrogen) was added in […] serum-free, antibiotic-free media to plate wells using a Thermo Scientific Matrix WellMate and Microplate Stacker. Plates were incubated for 45 min at room temperature to allow for the sufficient formation of siRNA-lipid complexes. Cells were seeded at a density of 1x10^4 cells per well in 20 microL media containing 20% (vol/vol) FBS without antibiotics. The final concentration of siRNA in each well was 100 nM. Cells were cultured for 48h at 37 degrees C in 5% CO2 before addition of […] of TLR ligand Pam3CSK4 for 5 hours. The medium was then removed, replaced with […] growth media and cell were transfected with […] of LipidA and TransIT-TKO (Mirus) for 24 hour. At the end of the LipidA treatment, […] of supernatant was transferred to a 384 Greiner Bio-one non-binding low volume plate and […] of IL-1a HTRF reagent (Cisbio, 62MIL1APEH) was added and incubated at room temperature overnight. The plates were read on an EnVision plate reader (PerkinElmer). Cell viability was measured by adding 20ul Cell Titer Glo to the original plate and running a luminescence read on the EnVision. The quantified IL-1a signal for each siRNA gene-targeted well was divided by the median of the negative control wells and multiplied by 100 to achieve a negative control normalized value for each well/siRNA. This normalized value was then used to generate a robust z-score by first taking the log of each value and then by subtracting the median and dividing by the […].

z-score, inactive:
GGAUAUCACAUAGCAUCGGTT against 1700025G04Rik -0.742, CCUAUUUUAACCUUACGUGTT against Bdh1 -0.443, GAGGGACUGUAAUGUUGACTT against Olfr560 0.0877, GGAACUUGACAAAGUCUACTT against Panx1 1.2, GGUGUCUGGAGGGAGAUUUTT against Peli3 0.245, GGAAGAGGAGGAAAACUUGTT against Fam135b -0.653, GGUGAAAAGUCCUGCCAAGTT against Nefh 0.408, GGAUUCUCCAGACACCUUGTT against Styxl1 -0.704, GGUAAAUGAUCUGAAAAUGTT against Rps6ka6 -0.46, GCGGUAUGGGAAGCUAAAGTT against Rhbdf1 0.617, CCACAAAACUAAGACACCUTT against P2ry6 0.587, CCUUUUAGGGAAAUUUGCATT against Mcm9 0.651, GGAUCACAGUCUCUUCGGUTT against Fgf20 0.473, GCCGCUACCUAUGAUGUCCTT against Kcne4 0.385, GCCACUCCUAUGAGUGUUATT against Cdk18 0.236, GGAAAAAGCCAAUUAUGUCTT against Fbxl2 -0.954, CGAGAAGUGCUGACUCAAUTT against Map2k3os 0.563, GGCAGUUCAUGUUUAAAGATT against Fgfr1op2 -0.381, GCAAAACUGUGUCAGUAUCTT against Slco5a1 0.901, CCUAUGAGUCUUACGUGAATT against Cyp4x1 0.693, GGGUGAGACUUUUAUUAUUTT against Epdr1 -0.468, GGAAAGAAACUAAGGAAAATT against Arhgap15 0.628, GGCAUCAACAGAAUAACCATT against Tomm34 -1.31, GGACAUCAUUACAAAGAUGTT against Rgs6 -0.608, GGACAUUAGGAAAUUAGAUTT against Ppp3cc -0.404, GGUUCCAAUGCUAUUGAAUTT against Tc2n 0.391, GGAUAAAGAAGGUAUUCUUTT against Mccc1 -0.891, CGCGGUGGAGCUUCGAGAATT against Nrtn 0.374, GGUUAUCUUUGGGACUUAATT against Lrmp -1.66, GGAUAACUCACAAGAGUCUTT against Zdhhc16 -0.296, GGAAGCAACUUGGAAUUUGTT against Ctnna3 0.886, GCGCAAUACGUGGGUUUGUTT against Shisal2b 0.254, GGACUUUGAUGUUGAAUGUTT against Rapgef1 -0.985, CCUAACACUAGUCUCAGAATT against Olfr873 0.192, GGAAAUGAGCCAGGAUGGUTT against Cdca4 0.0601, CCACCUAUUACAUGAUCUUTT against Rnf32 -0.23, GGAAGCAGAAUUGUAAAGATT against Hrk -1.09, GGUUAUGAAACUGAGAAAGTT against Mid2 -0.0195, GGAGAACCGUAACAACAACTT against Cacna1a 0.692, GCCUCUGGCAGAGAAAAGATT against 4930579K19Rik -1.78, GGCUGUGAGAACGAUGCAATT against Fam151a -1.08, GUACACUCAGGCUGAGGGUTT against Acyp1 0.0397, GCUAGAUUUGAUGGUUCAGTT against Cacng5 -1.62, GGACAAAGUAUUUGUGACCTT against Cd3d 0.00913, GGAGAGAAUGGACCAUCUCTT against Rnase10 -1.16, CCUACAGAAUAGAAAAUUCTT against Elmod2 -0.161, CGGGCUGGAAGAAAUCUCUTT against Rhox3a 0.771, CGGAUUCGGGAAUUCUAUCTT against Pcgf1 0.143, CCGCGUGUGCUCCUUUUUGTT against Zcchc3 -0.627, GGAGGUGGAAUCUUUCCCUTT against Aplp1 -1.68, GGUCUAGCUCAAAAUCCCATT against Srek1 -1.3, GGCUUUUUGUCUAACAAGUTT against Trappc13 0.23, CAGGAUUCCUUGGACAUACTT against Olfr477 -0.559, GCAUUGGACUCAUAAUUUUTT against Aadat 0.0399, GGAGAUGGACUCACUGAUGTT against Zscan20 -1.32, GGAUAACCAACAAGGUUUUTT against Mgst1 0.701, GGACCCUUUCUUUGAUAUGTT against Rpe 1.01, GGCAAGAAACAGUCAUAAGTT against Eps8l3 0.404, GCAGAUAAGAGUUCAAAUCTT against Oxa1l -0.499, GGACUGAUUGUUUUAUGCUTT against Gdap10 -1.06, GGAGAGUAAAACCAAUACATT against Fam76a -0.0433, GGGUCUCCAAUCCCUCAGUTT against Kir3dl2 0.489, GGGCUUUGCUGUCUAUGCATT against Dmwd -0.617, CCGAAAACUUAUCUAGAAATT against BC023105 -0.846, GGAAGAGGACACAUUAGGCTT against Gtsf1l 0.11, GGAACUAUUUUUUACCCAATT against Dclre1a -0.497, GCAUAACUUAAACUGCUCATT against Zfp12 1.91, CGUGGAACAUAAGAAUGGATT against Gapdhs 0.269, GCAAGUCGUAAGCCUCAGGTT against Mrps10 0.533, GCUUGUAGGUGGAUACAUGTT against Slc30a4 -0.161, GGUAUGACUUGCUCUUUAUTT against Rnpep -0.881, GCCUAAAAACUCUAAAUCUTT against Mmut -0.0189, GGUAUGCACUCACACCAGATT against Mus81 0.73, CCUCUCCAACAACCAACUATT against Lrrc47 -0.27, GCUAAGGACACAAAAUCCATT against Slc38a10 0.129, GGGCAUAUUCAAACUUGUGTT against Elf2 -1.68, CCGUGAAUUUGGAUGAUGGTT against T2 -1.98, CCUUCUAUUCACUUUACCATT against Vmn1r87 -0.907, GGACACCUACCAAAAGUUATT against Cd9 0.432, GGAUAGAGUUAAUGAAAAGTT against Poc5 0.827, GGUAUUCCUCUAGAUCAGATT against Dysf 0.627, GGCAGUCAACAAAGAAGACTT against Metap1d -0.711, GCGUAUAGUUUCGAGAAAUTT against Mettl8 0.46, GGAUAUUGAUUGCUUUGUUTT against Uox 1.41, GCGAUUGUCAUUCUCUUUUTT against Jak3 0.711

z-score, active:
GCAUCCAUCAAAUCAAAAUTT against Met 3.03, GCCAGUCAGAUGUACAGUCTT against Pbx1 3.28, GGUGUUUGUGACUCUGGGUTT against Mc4r 2.77, GGAAAAGCUUUUGUUCCCATT against Tfb1m 2.58, GGGAGAAACGCAUCUUAUCTT against Ngly1 2.38, GGUCUCUGUAGAGAUGGCATT against 6820408C15Rik -2.52, GGGUUGUCGUUCAGUUUACTT against Art2a 2.8, GAUCUUUCGACACAUCACCTT against Cyp4a12a -2.02, GCUCCUGGGAUACGUAUUATT against Abhd16a -2, GGUUCCUUAAUUUAUUGCCTT against Fbxl22 2.31, GGAAACCUUUACCAUAAACTT against Epdr1 -2.35, GGAUUUUGGCCAAAUUGGUTT against Slc25a30 -2.08, GGUGUUAACAAAAUGUACCTT against Phyh 2.54, CCAAACGAAGGAAGCUGACTT against Taf6l -2.09, GGUCUUGCUGAUCAACAACTT against Adgrb2 2.53, GGCGAAGGUGUAGAAUCUCTT against Samd12 2.48, GGAUUGGCAAGCAGCUAACTT against Dnase2a -2.08, CCUACAGAUAGGUAUGUAGTT against Exo1 -2.07, GGACUUAAAAGAGGAGAUCTT against 4933434E20Rik 3.73, GGCUUUGCUACUUGGGAUATT against Wdr86 3.16, GGCAAAGUUGCCAGAUGAATT against Mettl23 2.42, GGCAAAGGAUCCAAGUUUGTT against Tmem123 2.81, GGAUCAGUACCCGUAUUUGTT against Plin2 -2.38
